From PubChem BioAssay AID1671190 (National Center for Advancing Translational Sciences (NCATS), 2021)
Screen size: about 580,000 compounds; about 6,100 (1.1%) were called active. Inconclusive results (about 15%) are left out. Calls come from the whole dose curve; as a rule, active = well fitted inhibition curve with a large enough effect; inconclusive = small, poorly fitted or top-dose-only effect, or another doubt; inactive = no such curve, though single readings can be large or run the other way. What follows is part of a selection rich in actives, with near analogues and random picks from the rest.

Each compound was assayed against Polyunsaturated fatty acid lipoxygenase ALOX12 (Homo sapiens) (UniProt P18054) (assay: Primary qHTS assay for inhibitors of human arachidonate 12S-lipoxygenase (ALOX12): Round 2). Settings: purified 12hLO, xylenol orange hydroperoxide absorbance; series mostly up to 108 µM; activity change, negative = inhibition: at the top concentration.
Procedure, shortened: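 Purified human 12hLO at 150 nM in 25 mM Hepes, 0.01% Triton X-100, pH 7.0, preincubated 15 min at room temperature with compound. Reaction started with 40 uM arachidonic acid, 30 min at room temperature. Hydroperoxide measured by Fe-xylenol orange, 573/405 nm absorbance ratio.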
% is set by controls: 0 for no effect and ±100 for the full control effect; potency is the fitted concentration of half-maximal effect.

Polyunsaturated fatty acid lipoxygenase ALOX12 (Homo sapiens), sequence (P18054 whole entry, looked up): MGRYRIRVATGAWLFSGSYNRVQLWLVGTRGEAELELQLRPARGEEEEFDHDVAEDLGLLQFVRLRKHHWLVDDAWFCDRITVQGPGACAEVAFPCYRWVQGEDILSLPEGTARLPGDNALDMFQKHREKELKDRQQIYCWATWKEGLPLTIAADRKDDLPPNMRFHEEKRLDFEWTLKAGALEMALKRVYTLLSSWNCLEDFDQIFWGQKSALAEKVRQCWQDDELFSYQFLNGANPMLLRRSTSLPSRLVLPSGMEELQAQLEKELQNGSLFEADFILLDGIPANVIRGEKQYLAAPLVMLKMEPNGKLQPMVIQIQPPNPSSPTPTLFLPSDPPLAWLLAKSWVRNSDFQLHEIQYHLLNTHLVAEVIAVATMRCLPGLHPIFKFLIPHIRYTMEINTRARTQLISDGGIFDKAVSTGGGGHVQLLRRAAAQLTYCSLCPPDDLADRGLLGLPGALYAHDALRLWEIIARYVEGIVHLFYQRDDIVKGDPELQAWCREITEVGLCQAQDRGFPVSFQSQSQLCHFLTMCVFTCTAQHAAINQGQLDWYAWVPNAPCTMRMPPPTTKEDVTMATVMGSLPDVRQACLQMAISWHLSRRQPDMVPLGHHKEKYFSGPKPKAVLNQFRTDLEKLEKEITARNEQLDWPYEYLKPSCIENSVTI

Activity change, negative = inhibition, inactive:
Cc1cccc(CN2CCC3(Cc4ccccc4CNC3=O)C2)c1 (configuration not stated) 3.12% [at 6.33 µM]
COC(=O)c1ccc(OCc2cccc(C#N)c2)c(OC)c1 -23.9%
O=C(NCc1ccccc1)c1cc(-c2cccc(Cl)c2)on1 -22%
CC1(C)CC(=O)C2=C(C1)OC1=C(C(=O)CC(C)(C)C1)C2c1ccc(-c2ccc3c(c2)COC3=O)o1 -18.4%
C=CCNc1nc(C)nc(OC)n1 -0.148%
Cc1nc2nc(CC(=O)NCc3ccccc3)nn2c(C)c1Cc1ccc(Cl)cc1 -9.31%
CC(C)c1ccc(OCC(=O)Nc2ccc(C(=O)N(C)C)cc2)cc1 4.6%
CCOc1cc(C2c3c(-c4c(C)cc(C)cc4O)n[nH]c3C(=O)N2CCO)ccc1O (configuration not stated) -3.04%
Cc1[nH]c2ccccc2c1C(=O)CSc1nnc(CC(C)c2ccccc2)o1 (configuration not stated) -13.7%
Cn1c(=O)c2c(nc(Cl)n2CC(=O)N(C2CCCC2)C2CCS(=O)(=O)C2)n(C)c1=O (configuration not stated) 2.41%
COCCN1C(=O)c2n[nH]c(-c3ccco3)c2C1c1ccc(O)cc1 (configuration not stated) -7.24%
COCCCNC(=O)c1ccc(-c2c(C)noc2C)c2ccoc12 8.36%
CC(=O)NC1(C)CN(Cc2ccc(-c3ccc4c(ccn4C)c3)s2)C1 -9.28% [at 176 µM]
CC(C)CCNc1nc(-c2ccc(S(=O)(=O)N3CCOCC3)cc2)cs1 -5.58%
CCN(CC)CCC(=O)Nc1c(C(=O)OC)[nH]c2ccccc12 2.76%
CCc1c(C(=O)O)csc1C 4.31%
CC(C)CN1CCOC(CNC(=O)N2CCN(S(=O)(=O)c3ccc(C#N)cc3)CC2)C1 (configuration not stated) 11.8%
COc1c(CNCc2cccnc2N2CCOCC2)c(C)nn1C -0.0455%
Nc1ccc(SCCN2C(=O)c3ccccc3C2=O)cc1 0%
COc1cccc2cc(/C=C(/C#N)c3nc4ccccc4[nH]3)oc12 -44.6%
Cc1cc(/C=N/NC(N)=O)c(C)n1C1CCCCC1 6.3%
O=C(Nc1cccnc1)c1cc(-c2ccc(F)cc2)nc2ccccc12 -4.09%
COc1ccc(C2CCCCCN2C(=O)CCn2ncc(=O)c3ccccc32)cc1 (configuration not stated) 1.87%
COc1cccc(-c2cc(C(=O)NCCC(C)C)c3ccccc3n2)c1 14.8%
COc1ccccc1CNc1ncnc2ccc(-c3ccc4c(c3)OCO4)cc12 -18.3%
Cc1c(Cc2ccccc2)c(=O)oc2c(C)c(OC(C)C(=O)O)ccc12 (configuration not stated) -4.47%
O=C(COC(=O)Cc1ccc(F)cc1)Nc1cc(S(=O)(=O)N2CCOCC2)ccc1N1CCCC1 10.8%
Cc1ccccc1Nc1scc(-c2ccc(Br)cc2)[n+]1-c1ccccc1C -14%
Cc1cccnc1CN(C(=O)c1cc(COc2ccccc2)[nH]n1)C(C)C 42.5%
N#Cc1ccccc1Sc1ccccc1C(=O)NC1CCCCC1 -23.6%
O=c1onc(-c2cccs2)n1Cc1ccccc1 0%
CCOC(=O)c1c(NC(=O)c2c(-c3ccccc3)noc2C)sc2c1CCC2 -13.9%
CNC(=O)c1ccc(-c2nc(CN3CCN(S(=O)(=O)c4ccc(C)c(C)c4)CC3)c(C)o2)cc1 20.4%
CSc1cccc(NC(=O)N[C@H]2CCN3C(=O)[C@H](Cc4ccc(F)cc4)NC(=O)[C@@H]3C2)c1 -21%
Cc1ccc(CN(CC(=O)NCC2CCCO2)C2CC2)cc1 (configuration not stated) -1.52%
COc1ccccc1NC(=O)C(=O)NCc1ccccc1 -7.75%
O=C(OCc1cn([C@@H]2C[C@H](c3ccc(Cl)cc3)N(Cc3cccs3)C[C@H]2O)nn1)c1ccccc1 -2.55%
O=C(Nc1ccc2nc(SCCOc3ccccc3)sc2c1)c1ccco1 -28.3%
CCOc1ccc(NC(=O)Nc2ccc(CN3CCOCC3)cc2)cc1 -0.148%
CCOc1ccc(CNC(=O)c2ncoc2-c2cccs2)cc1OC 29.3%
Cc1ccc(C(=O)N2CCC3(CC2)NC(=O)N(Cc2ccc(F)cc2)C3=O)cc1 14.3%
COc1ccc2[nH]cc(CCNC(=O)CNc3nc(Cl)nc4nc[nH]c34)c2c1 -1.89%

Potency, inactive:
NC(=O)CN1C(=O)C(O)(CC(=O)c2ccc3c(c2)OCO3)c2ccccc21 (configuration not stated)

Potency, active:
CSc1nnc(-c2ccncc2)n1CCCN1CCCC1=O 15.8 µM
S=C(NCCc1ccc(Cl)cc1)Nc1ccc(Oc2ccccc2)cc1 17.8 µM
FC(F)(F)c1cccc(N/N=C/c2ccccc2)c1 3.55 µM
FC(F)(F)c1ccccc1-c1nc(-n2ccnc2)c2ccccc2n1 15.8 µM
CCS(=O)(=O)NCC1(COc2ccc(C(F)(F)F)cn2)C[C@@H](O)[C@@H](O)C1 (some centres not stated) 12.6 µM
CC(=O)Oc1cccc(N2C(=O)CC(Nc3ccc(N4CCOCC4)cc3)C2=O)c1 (configuration not stated) 35.5 µM
O=C(COC(=O)c1cnccn1)Nc1ccc(Cl)cc1C(F)(F)F 10 µM
O=C(NC(=S)Nc1cccc2c(O)cccc12)c1cccc(Br)c1 17.8 µM
COc1ccc(C2NC(=O)C(=O)/C2=C(\O)c2ccc(Cl)cc2)cc1OC (configuration not stated) 28.2 µM
